The values below come from PubChem BioAssay (NCI).

Test systems include NCI-H23 lung; NCI-H226 lung; NCI-H322M lung; HOP-62 NSCLC; NCI-H460 lung; HOP-92 NSCLC; A549/ATCC NSCLC; 786-0 renal; COLO 205 colon; DU-145 prostate; K-562 leukemia; MALME-3M melanoma; MDA-MB-231 breast; RXF 393 renal; SF-268 CNS; SF-295 CNS; SF-539 CNS; UACC-257 melanoma; M14 melanoma; NCI-H522 lung.
Common to all, as to assay: NCI-60 one-dose screen, 48 h (100 = growth as untreated, 0 = no growth, -100 = all killed)
Holding throughout (conditions): 10 µM unless noted

The panel holds about 83,000 compounds, 20% with a hit somewhere; the sample as a whole holds those more often.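 Values shown are percent growth following 48 h exposure of cells in 96-well plates to a single concentration of compound; below 10 was considered active.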 Values without a mark were called inactive. Calls of active or inactive are those of the source.

As to `O=c1c2ccccc2cc2n1CCN=C2c1ccccc1`, the growth in the assay with NCI-H23 lung was 93.8%; with NCI-H226 lung, 96%; with NCI-H322M lung, 99.7%; in the assay with HOP-62 NSCLC it was 116%; in the assay with NCI-H460 lung, 101%; with HOP-92 NSCLC, 81%. Further, the growth in the assay with A549/ATCC NSCLC is 102%; in the assay with 786-0 renal, 96.8%; with COLO 205 colon, 103%; in the assay with DU-145 prostate, 102%; in the assay on K-562 leukemia, 103%; in the assay on MALME-3M melanoma, 102%. In addition, the growth in the assay on MDA-MB-231 breast was 96.2%; in the assay on RXF 393 renal it was 96.2%; with SF-268 CNS, 97.2%; in the assay with SF-295 CNS, 103%; in the assay on SF-539 CNS, 98.6%; with UACC-257 melanoma, 110%. Also, the growth with M14 melanoma was 103%.
For `CNC(=O)c1cc(-n2ccc3cc(NC(=O)Nc4ccc(N5CCN(C)CC5)c(C(F)(F)F)c4)ccc32)ccn1`, the growth is 88.6% in the assay with NCI-H23 lung; 96.4% with NCI-H226 lung; 85.4% in the assay with NCI-H322M lung; 75.6% in the assay with HOP-62 NSCLC; 60% in the assay on NCI-H460 lung; 71.1% with HOP-92 NSCLC. For the same molecule, the growth with A549/ATCC NSCLC is 68.2%; with 786-0 renal it was -13.7% (active); in the assay with COLO 205 colon, 90.8%; with DU-145 prostate, 86.5%; in the assay on K-562 leukemia, -53.3% (active); in the assay with MALME-3M melanoma, 2.37% (active). Besides, the growth was 61.5% in the assay on MDA-MB-231 breast; -27.7% (active) with RXF 393 renal; 83.4% with SF-268 CNS; -47.2% (active) in the assay with SF-295 CNS; 1.48% (active) with SF-539 CNS; 72.2% in the assay on UACC-257 melanoma. For the same molecule, in the assay with M14 melanoma, the growth was 59%.
For `COc1ccc2c(c1)c(-c1nnc(N)nc1-c1c[nH]c3ccc(F)cc13)cn2C`, the growth is 44.6% in the assay on NCI-H23 lung; 57.8% in the assay with NCI-H226 lung; 87% in the assay with NCI-H322M lung; 54.7% in the assay with HOP-62 NSCLC; 15.1% in the assay with NCI-H460 lung; 68.7% in the assay on HOP-92 NSCLC. The growth with A549/ATCC NSCLC was 50.7%; with 786-0 renal, 46%; in the assay with COLO 205 colon, 41.4%; in the assay on DU-145 prostate, 70.4%; in the assay with K-562 leukemia it was 11.9%; with MALME-3M melanoma, 75.7%. The growth is 73.7% with MDA-MB-231 breast; 47.8% with RXF 393 renal; 54.2% with SF-268 CNS; 33% in the assay on SF-295 CNS; 40.5% with SF-539 CNS; 62.5% with UACC-257 melanoma. Further, in the assay with M14 melanoma, the growth is 32.8%.
For the molecule `Brc1ccc(-c2cc(-c3ccc4c(c3)OC=CO4)n[nH]2)s1`, the growth is 87.4% with NCI-H23 lung; 95.1% in the assay with NCI-H226 lung; 96.2% in the assay with NCI-H322M lung; 82% with HOP-62 NSCLC; 96.4% in the assay on NCI-H460 lung; 99.7% with HOP-92 NSCLC. Further, the growth is 89.9% in the assay on A549/ATCC NSCLC; 104% in the assay with 786-0 renal; 97.1% in the assay on COLO 205 colon; 99.1% with DU-145 prostate; 31.5% in the assay with K-562 leukemia; 70.3% in the assay with MALME-3M melanoma. The growth was 90.8% with MDA-MB-231 breast; 101% with RXF 393 renal; 89% with SF-268 CNS; 82.6% in the assay with SF-295 CNS; 85.2% with SF-539 CNS; 90.7% with UACC-257 melanoma. Besides, the growth with M14 melanoma is 75.3%.
For the molecule `CC(C)[C@H]1c2[nH]c3ccccc3c2C[C@H]2C(=O)N(CCCCCCC(=O)NO)CC(=O)N12`, the growth in the assay with NCI-H23 lung is 87.6%; in the assay with NCI-H226 lung it was 102%; in the assay on NCI-H322M lung, 88.4%; in the assay on HOP-62 NSCLC, 85.7%; with NCI-H460 lung, 78.5%; in the assay on HOP-92 NSCLC it was 74.9%. Also, the growth with A549/ATCC NSCLC was 98.7%; in the assay with 786-0 renal, 97.3%; in the assay with COLO 205 colon, 83.8%; in the assay on DU-145 prostate it was 92.4%; in the assay on K-562 leukemia, 60.6%; with MALME-3M melanoma, 31.1%. Also, the growth is 92.5% with MDA-MB-231 breast; 87% with RXF 393 renal; 107% in the assay with SF-268 CNS; 95.2% in the assay on SF-295 CNS; 73.6% with SF-539 CNS; 57.7% with UACC-257 melanoma. In addition, the growth with M14 melanoma is 82.2%.
For the molecule `CC(=O)Nc1ccccc1-c1nc2ccccc2s1`, the growth in the assay on NCI-H23 lung was 91.8%; in the assay with NCI-H226 lung, 98.9%; in the assay with NCI-H322M lung it was 101%; with HOP-62 NSCLC it was 101%; in the assay on NCI-H460 lung it was 101%; in the assay on HOP-92 NSCLC, 96.6%. Further, the growth in the assay with NCI-H522 lung was 95.7%; in the assay with A549/ATCC NSCLC it was 106%; with 786-0 renal it was 104%; in the assay on DU-145 prostate, 110%; in the assay on K-562 leukemia, 113%; with MALME-3M melanoma it was 106%. Besides, the growth is 99.2% with MDA-MB-231 breast; 103% in the assay on RXF 393 renal; 101% in the assay on SF-268 CNS; 103% with SF-295 CNS; 100% in the assay with SF-539 CNS; 107% in the assay on UACC-257 melanoma. Moreover, the growth in the assay on M14 melanoma is 103%.
For the molecule `O=C(CSc1nnc(-c2ccc(Cl)cc2)n1-c1ccccc1)Nc1ccccc1Cl`, the growth in the assay on NCI-H23 lung is 48.5%; in the assay on NCI-H226 lung, 48.7%; in the assay with NCI-H322M lung, 66.2%; in the assay with HOP-62 NSCLC, 115%; with NCI-H460 lung it was 54.5%; in the assay with HOP-92 NSCLC it was 101%. Besides, the growth in the assay on A549/ATCC NSCLC is 30.4%; in the assay with 786-0 renal, 42.1%; in the assay on COLO 205 colon, 88.7%; in the assay on DU-145 prostate it was 68.4%; in the assay on K-562 leukemia it was 67.1%; in the assay on MALME-3M melanoma, 79.2%. Besides, the growth with MDA-MB-231 breast is 44.8%; with RXF 393 renal, 74%; in the assay with SF-268 CNS it was 81.5%; in the assay on SF-295 CNS it was 31.5%; with SF-539 CNS it was 52.1%; with UACC-257 melanoma it was 95.1%. Also, the growth in the assay with M14 melanoma was 78.2%.
Regarding `CCNCCOc1ccc(/C(=C(/CC)c2ccc(Cl)cc2)c2ccc(OCCCN(C)C)cc2)cc1`, the growth in the assay on NCI-H23 lung was -87.3% (active); in the assay on NCI-H226 lung, -66.4% (active); in the assay on NCI-H322M lung, -95.4% (active); in the assay with HOP-62 NSCLC, -80.1% (active); in the assay with NCI-H460 lung, -74.2% (active); with HOP-92 NSCLC, -74.6% (active). For the same molecule, the growth in the assay on A549/ATCC NSCLC was -60.9% (active); with 786-0 renal, -86% (active); with COLO 205 colon, -82.3% (active); in the assay on DU-145 prostate it was -91.7% (active); with K-562 leukemia it was 0.0244% (active); in the assay with MALME-3M melanoma, -85.1% (active). In addition, the growth in the assay on MDA-MB-231 breast was -87.2% (active); with RXF 393 renal it was -92.1% (active); in the assay with SF-268 CNS it was -66.7% (active); in the assay on SF-295 CNS, -85.8% (active); in the assay on SF-539 CNS it was -93.9% (active); with UACC-257 melanoma, -82.8% (active). The growth in the assay with M14 melanoma was -86.9% (active).
